Test results as given in PMC12820563, “FoxP3 forms a head-to-head dimer in vivo and stabilizes its multimerization on adjacent microsatellites”.
Over roughly 16,000 sequences, “rpm ratio (pull-down/input)” has its median near 0.94; the highest 2% begin near 1.7. Shown is part of a subset that was picked to be rich in the highest values.

Target: T1, MBP-FoxP1dN (Mus musculus, UniProt P58462 326-579)
T1 sequence: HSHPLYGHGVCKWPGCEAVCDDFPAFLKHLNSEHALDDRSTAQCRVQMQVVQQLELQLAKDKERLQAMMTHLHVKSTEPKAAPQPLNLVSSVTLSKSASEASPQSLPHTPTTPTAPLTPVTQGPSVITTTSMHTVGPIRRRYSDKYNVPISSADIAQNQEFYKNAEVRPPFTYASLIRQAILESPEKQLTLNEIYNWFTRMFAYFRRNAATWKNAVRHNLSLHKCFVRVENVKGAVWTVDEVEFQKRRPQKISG
Assay: PD-seq (MBP pull-down with sequencing); 20 mM Tris-HCl pH 7.5, 100 mM NaCl, 1.5 mM MgCl2, 0.4 uM protein, 0.1 uM dsDNA library, 30 min, room temperature, amylose pull-down; high values mean tight binding
Details: protein: recombinant; tags: His6-MBP; chain copies: 2; dsDNA, one strand shown
Procedure, shortened: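 Binding is the reads-per-million enrichment of pull-down relative to input, pooled across replicates. For this, 0.4 µM His6-MBP-tagged mouse FoxP3 or FoxP1 fragment lacking the N-terminus, made in E. coli, was incubated with 0.1 µM Klenow-filled double-stranded degenerate DNA library for 30 min at room temperature in Tris pH 7.5 buffer with NaCl and MgCl2. Complexes bound to amylose resin were washed three times before proteinase K released the DNA for PCR barcoding and Illumina sequencing.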

Sequence | binding signal
GATGATTGTTCTCCCAGCTGATGAATTTTCTTTATCGAGTAAACAAATTTTCCTAATCTTTCTGTTCAAGCGCCATCTAC | 1.2 RPM ratio (pull-down/input)
GATGATTGTTCTCCCAGCTGATGAATTATTTGTGTCGAGTAAACAAATTTTCCTAATCTTTCTGTTCAAGCGCCATCTAC | 2.12 RPM ratio (pull-down/input)
GATGATTGTTCTCCCAGCTGATGAATTACTTTATTCGAGTAAACAAATTTTCCTAATCTTTCTGTTCAAGCGCCATCTAC | 1.15 RPM ratio (pull-down/input)
GATGATTGTTCTCCCAGCTGATGAATTGACCTTCTCGAGTAAACAAATTTTCCTAATCTTTCTGTTCAAGCGCCATCTAC | 0.921 RPM ratio (pull-down/input)
GATGATTGTTCTCCCAGCTGATGAATTTTGGTATTCGAGTAAACAAATTTTCCTAATCTTTCTGTTCAAGCGCCATCTAC | 1.06 RPM ratio (pull-down/input)
GATGATTGTTCTCCCAGCTGATGAATTGTTTGTTTCGAGTAAACAAATTTTCCTAATCTTTCTGTTCAAGCGCCATCTAC | 2.72 RPM ratio (pull-down/input)
GATGATTGTTCTCCCAGCTGATGAATTTGTTTCCTCGAGTAAACAAATTTTCCTAATCTTTCTGTTCAAGCGCCATCTAC | 1.49 RPM ratio (pull-down/input)
GATGATTGTTCTCCCAGCTGATGAATTGTGGGAATCGAGTAAACAAATTTTCCTAATCTTTCTGTTCAAGCGCCATCTAC | 1.08 RPM ratio (pull-down/input)
GATGATTGTTCTCCCAGCTGATGAATTCAATGCGTCGAGTAAACAAATTTTCCTAATCTTTCTGTTCAAGCGCCATCTAC | 1.05 RPM ratio (pull-down/input)
GATGATTGTTCTCCCAGCTGATGAATTCAGATATTCGAGTAAACAAATTTTCCTAATCTTTCTGTTCAAGCGCCATCTAC | 1.01 RPM ratio (pull-down/input)
GATGATTGTTCTCCCAGCTGATGAATTTTTCTTGTCGAGTAAACAAATTTTCCTAATCTTTCTGTTCAAGCGCCATCTAC | 1.1 RPM ratio (pull-down/input)
GATGATTGTTCTCCCAGCTGATGAATTATGAGTCTCGAGTAAACAAATTTTCCTAATCTTTCTGTTCAAGCGCCATCTAC | 0.886 RPM ratio (pull-down/input)
GATGATTGTTCTCCCAGCTGATGAATTTGTTGTGTCGAGTAAACAAATTTTCCTAATCTTTCTGTTCAAGCGCCATCTAC | 2.48 RPM ratio (pull-down/input)
GATGATTGTTCTCCCAGCTGATGAATTGTCACGGTCGAGTAAACAAATTTTCCTAATCTTTCTGTTCAAGCGCCATCTAC | 0.924 RPM ratio (pull-down/input)
GATGATTGTTCTCCCAGCTGATGAATTCTATACGTCGAGTAAACAAATTTTCCTAATCTTTCTGTTCAAGCGCCATCTAC | 0.962 RPM ratio (pull-down/input)
GATGATTGTTCTCCCAGCTGATGAATTATCCGCATCGAGTAAACAAATTTTCCTAATCTTTCTGTTCAAGCGCCATCTAC | 1.15 RPM ratio (pull-down/input)

Sequence | binding signal
GATGATTGTTCTCCCAGCTGATGAATTCTATACATCGAGTAAACAAATTTTCCTAATCTTTCTGTTCAAGCGCCATCTAC | 1.08 RPM ratio (pull-down/input)
GATGATTGTTCTCCCAGCTGATGAATTCCCTCGGTCGAGTAAACAAATTTTCCTAATCTTTCTGTTCAAGCGCCATCTAC | 0.759 RPM ratio (pull-down/input)
GATGATTGTTCTCCCAGCTGATGAATTCTTTATTTCGAGTAAACAAATTTTCCTAATCTTTCTGTTCAAGCGCCATCTAC | 1.03 RPM ratio (pull-down/input)
GATGATTGTTCTCCCAGCTGATGAATTGTTGATATCGAGTAAACAAATTTTCCTAATCTTTCTGTTCAAGCGCCATCTAC | 2.16 RPM ratio (pull-down/input)
GATGATTGTTCTCCCAGCTGATGAATTGGCGCTATCGAGTAAACAAATTTTCCTAATCTTTCTGTTCAAGCGCCATCTAC | 0.954 RPM ratio (pull-down/input)
GATGATTGTTCTCCCAGCTGATGAATTGTTGTGCTCGAGTAAACAAATTTTCCTAATCTTTCTGTTCAAGCGCCATCTAC | 2.06 RPM ratio (pull-down/input)
GATGATTGTTCTCCCAGCTGATGAATTTTGCTTATCGAGTAAACAAATTTTCCTAATCTTTCTGTTCAAGCGCCATCTAC | 2.09 RPM ratio (pull-down/input)
GATGATTGTTCTCCCAGCTGATGAATTCTTTTGGTCGAGTAAACAAATTTTCCTAATCTTTCTGTTCAAGCGCCATCTAC | 1 RPM ratio (pull-down/input)
GATGATTGTTCTCCCAGCTGATGAATTGTTGTGTTCGAGTAAACAAATTTTCCTAATCTTTCTGTTCAAGCGCCATCTAC | 2.57 RPM ratio (pull-down/input)
GATGATTGTTCTCCCAGCTGATGAATTGAGCGTGTCGAGTAAACAAATTTTCCTAATCTTTCTGTTCAAGCGCCATCTAC | 0.844 RPM ratio (pull-down/input)
GATGATTGTTCTCCCAGCTGATGAATTGATTCACTCGAGTAAACAAATTTTCCTAATCTTTCTGTTCAAGCGCCATCTAC | 1.03 RPM ratio (pull-down/input)
GATGATTGTTCTCCCAGCTGATGAATTATTCCTATCGAGTAAACAAATTTTCCTAATCTTTCTGTTCAAGCGCCATCTAC | 1.08 RPM ratio (pull-down/input)
GATGATTGTTCTCCCAGCTGATGAATTTTGTTTCTCGAGTAAACAAATTTTCCTAATCTTTCTGTTCAAGCGCCATCTAC | 1.71 RPM ratio (pull-down/input)
GATGATTGTTCTCCCAGCTGATGAATTAGTAGTATCGAGTAAACAAATTTTCCTAATCTTTCTGTTCAAGCGCCATCTAC | 1.2 RPM ratio (pull-down/input)
GATGATTGTTCTCCCAGCTGATGAATTAAAAGTCTCGAGTAAACAAATTTTCCTAATCTTTCTGTTCAAGCGCCATCTAC | 0.816 RPM ratio (pull-down/input)
GATGATTGTTCTCCCAGCTGATGAATTTGAACTTTCGAGTAAACAAATTTTCCTAATCTTTCTGTTCAAGCGCCATCTAC | 0.845 RPM ratio (pull-down/input)
